In assay [1] the target is Acetylcholinesterase (Homo sapiens) (UniProt P22303). In words: Acetylcholinesterase (AChE) small molecule antagonists: colormetric cell-based qHTS assay (AID 1347395; calls by dose curve; note: nearly all actives have a fitted effect of over 30% in size). Summed up: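 AChE inhibition read colorimetrically via DTNB–thiocholine in SH-SY5Y cells. Compound 30 min, substrate 90 min, both 37 C.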
(In general: In qHTS, concentration-response curves come from the screen itself.)

Assay [2] has the same target. Put plainly: Acetylcholinesterase (AChE) small molecule antagonists: enzyme-based qHTS assay (AID 1347397; calls by dose curve; note: nearly all actives have a fitted effect of over 55% in size). Particulars: Potency: AChE enzyme activity inhibition. Summed up: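 Compound or DMSO vehicle was pin-transferred onto recombinant human AChE (50 mU/mL as dispensed) and left 30 min at room temperature. Acetylthiocholine with DTNB then started the reaction, read colorimetrically 10 min later.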

For assay [3] the target is unchanged. Put plainly: Acetylcholinesterase (AChE) small molecule antagonists: fluorescence cell-based qHTS assay (AID 1347398; calls by dose curve; note: nearly all actives have a fitted effect of over 50% in size). As to conditions: Potency: AChE activity. Summed up: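 Using neuroblastoma SH-SY5Y cells as the enzyme source, test chemicals are preincubated 30 min at 37 C; AChE-driven acetylthiocholine cleavage is then quantified by thiocholine-dependent Thiolite Green fluorescence after 40 min at room temperature.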

Assay [4] shares this target. Put plainly: Acetylcholinesterase (AChE) small molecule antagonists: enzyme-based qHTS assay with human liver microsomes (AID 1347399; calls by dose curve; note: nearly all actives have a fitted effect of over 60% in size). As to conditions: Potency: qHTS inhibition. Summed up: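 Recombinant human AChE (50 mU/mL in the enzyme mix) and human liver microsomes (0.25 mg/mL final) were preincubated with compound and NADPH (0.25 mg/mL final) for 30 min at 37 C. Acetylthiocholine/DTNB was then added; thiocholine was read colorimetrically after 10 min at room temperature.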

Assay [5] concerns the target Cytochrome P450 2D6 (Homo sapiens) (UniProt P10635). Put plainly: Cytochrome P450 Family 2 Subfamily D Member 6 (CYP2D6) small molecule antagonists: luciferase reporter qHTS assay (AID 1671196). Note: nearly all actives have a fitted effect of over 50% in size. The method in brief:
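Room-temperature luminescent CYP2D6 activity assay: compound preincubated 10 min with enzyme–substrate mix, NADPH-initiated reaction 1 h, detection reagent 20 min before reading.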
In general terms: In a reporter assay the amount or activity of a reporter protein is the signal.

The target in assay [6] is Cytochrome P450 2C19 (Homo sapiens) (UniProt P33261). Put plainly: Cytochrome P450 Family 2 Subfamily C Member 19 (CYP2C19) small molecule antagonists: luciferase reporter qHTS assay (AID 1671197). Note: nearly all actives have a fitted effect of over 65% in size. Summed up: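 Inhibition of CYP2C19 was scored from loss of luminescence in a P450-Glo proluciferin substrate assay, NADPH-started and run 1 h at 37C, with ketoconazole as positive control.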
Chain of Cytochrome P450 2C19 (Homo sapiens) (P33261 whole entry, looked up): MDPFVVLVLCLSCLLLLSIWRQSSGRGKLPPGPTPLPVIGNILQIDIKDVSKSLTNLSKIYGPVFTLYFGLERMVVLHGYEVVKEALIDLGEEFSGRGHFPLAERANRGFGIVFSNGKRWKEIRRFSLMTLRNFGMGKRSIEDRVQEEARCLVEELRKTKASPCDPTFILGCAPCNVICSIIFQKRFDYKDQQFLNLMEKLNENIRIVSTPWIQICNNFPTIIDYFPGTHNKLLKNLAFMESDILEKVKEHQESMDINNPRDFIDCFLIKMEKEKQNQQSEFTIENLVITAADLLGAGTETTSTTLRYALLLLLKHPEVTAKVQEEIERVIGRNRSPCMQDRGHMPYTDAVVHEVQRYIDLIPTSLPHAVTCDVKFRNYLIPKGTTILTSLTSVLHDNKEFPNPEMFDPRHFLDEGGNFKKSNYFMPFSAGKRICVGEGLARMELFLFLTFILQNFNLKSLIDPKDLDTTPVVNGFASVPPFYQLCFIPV

The target in assay [7] is Voltage-gated inwardly rectifying potassium channel KCNH2 (Homo sapiens) (UniProt Q12809). Put plainly: Human Ether-a-go-go-Related Gene (hERG) channel small molecule antagonists: fluorescence cell-based qHTS assay (AID 1671200). Note: nearly all actives have a fitted effect of over 50% in size. The method in brief: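 Kinetic two-minute fluorescence traces, sampled at 1 s, were collected following thallium stimulus of U2OS cells (1000 per well) that had been cultured overnight at 37 C and loaded with FluxOR II.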
Chain of Voltage-gated inwardly rectifying potassium channel KCNH2 (Homo sapiens) (Q12809 whole entry, looked up): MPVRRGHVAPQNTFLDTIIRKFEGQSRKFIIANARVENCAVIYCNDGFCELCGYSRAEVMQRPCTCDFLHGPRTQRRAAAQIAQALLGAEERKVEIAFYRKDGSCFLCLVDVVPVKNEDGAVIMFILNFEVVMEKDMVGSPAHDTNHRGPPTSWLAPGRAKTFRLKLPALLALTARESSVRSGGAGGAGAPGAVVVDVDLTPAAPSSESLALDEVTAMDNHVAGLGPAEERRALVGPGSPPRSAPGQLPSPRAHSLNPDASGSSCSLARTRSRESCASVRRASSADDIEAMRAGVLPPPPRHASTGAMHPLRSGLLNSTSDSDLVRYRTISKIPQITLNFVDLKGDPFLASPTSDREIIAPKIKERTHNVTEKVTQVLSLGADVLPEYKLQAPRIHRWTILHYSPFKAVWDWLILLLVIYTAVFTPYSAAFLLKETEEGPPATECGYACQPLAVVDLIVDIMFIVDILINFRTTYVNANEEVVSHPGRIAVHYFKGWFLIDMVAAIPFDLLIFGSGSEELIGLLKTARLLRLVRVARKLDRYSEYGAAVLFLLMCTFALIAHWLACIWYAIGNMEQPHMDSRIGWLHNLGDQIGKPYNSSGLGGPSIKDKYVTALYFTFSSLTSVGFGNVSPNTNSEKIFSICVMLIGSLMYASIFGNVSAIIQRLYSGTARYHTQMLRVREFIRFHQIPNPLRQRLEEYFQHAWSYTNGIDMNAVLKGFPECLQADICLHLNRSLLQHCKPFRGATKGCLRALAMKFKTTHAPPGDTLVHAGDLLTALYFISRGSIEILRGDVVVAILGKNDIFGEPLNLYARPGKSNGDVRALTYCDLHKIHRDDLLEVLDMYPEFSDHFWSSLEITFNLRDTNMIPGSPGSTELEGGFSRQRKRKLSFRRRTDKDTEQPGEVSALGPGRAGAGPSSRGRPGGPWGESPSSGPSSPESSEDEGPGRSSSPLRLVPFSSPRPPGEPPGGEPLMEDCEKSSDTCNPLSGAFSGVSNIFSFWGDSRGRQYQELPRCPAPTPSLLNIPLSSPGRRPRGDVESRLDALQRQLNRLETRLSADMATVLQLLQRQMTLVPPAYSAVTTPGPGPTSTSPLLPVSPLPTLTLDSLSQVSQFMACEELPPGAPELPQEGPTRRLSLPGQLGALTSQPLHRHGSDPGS
In general terms: Block of hERG is tested as a sign of cardiac risk.

In assay [8] the target is Cytochrome P450 3A4 (Homo sapiens) (UniProt P08684). Put plainly: Cytochrome P450 Family 3 Subfamily A Member 4 (CYP3A4) small molecule antagonists: luciferase reporter qHTS assay (AID 1671201). Note: nearly all actives have a fitted effect of over 50% in size. Summed up:
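Proluciferin-to-luciferin conversion by CYP3A4, NADPH-regenerated, 1 h RT; luminescence read as RLU. Ketoconazole as control.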

For assay [9], the target named is Cytochrome P450 2C9 (Homo sapiens) (UniProt P11712). In words: Cytochrome P450 Family 2 Subfamily C Member 9 (CYP2C9) small molecule antagonists: luciferase reporter qHTS assay (AID 1671198). Note: nearly all actives have a fitted effect of over 50% in size. Summed up: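 CYP2C9 activity was measured with a P450-Glo proluciferin substrate. Enzyme–substrate mix was held with compound for 10 min at room temperature, then NADPH regeneration solution was added for 1 h at 37C. Luciferin product was read as luminescence.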
Chain of Cytochrome P450 2C9 (Homo sapiens) (P11712 whole entry, looked up): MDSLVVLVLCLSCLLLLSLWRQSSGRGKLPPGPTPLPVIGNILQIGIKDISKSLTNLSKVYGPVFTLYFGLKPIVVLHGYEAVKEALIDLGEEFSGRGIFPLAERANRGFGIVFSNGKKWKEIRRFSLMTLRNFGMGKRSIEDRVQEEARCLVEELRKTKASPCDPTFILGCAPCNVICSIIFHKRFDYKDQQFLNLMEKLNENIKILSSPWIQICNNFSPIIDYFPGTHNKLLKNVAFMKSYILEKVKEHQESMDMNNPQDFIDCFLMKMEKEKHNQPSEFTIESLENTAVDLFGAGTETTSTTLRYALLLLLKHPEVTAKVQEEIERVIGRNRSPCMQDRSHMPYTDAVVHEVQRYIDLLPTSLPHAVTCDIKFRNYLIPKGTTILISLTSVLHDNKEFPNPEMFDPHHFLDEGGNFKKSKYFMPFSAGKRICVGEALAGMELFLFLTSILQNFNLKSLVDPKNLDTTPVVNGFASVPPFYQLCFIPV

The target of assay [10] is Cytochrome P450 1A2 (Homo sapiens) (UniProt P05177). In words: Cytochrome P450 Family 1 Subfamily A Member 2 (CYP1A2) small molecule antagonists: luciferase reporter qHTS assay (AID 1671199). Note: nearly all actives have a fitted effect of over 50% in size. The method in brief: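 Room-temperature CYP1A2 reaction with proluciferin substrate: compounds added from DMSO, 10 min preincubation, NADPH regeneration for 1 h. Luciferin detection reagent then added; luminescence recorded as RLU.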
Chain of Cytochrome P450 1A2 (Homo sapiens) (P05177 whole entry, looked up): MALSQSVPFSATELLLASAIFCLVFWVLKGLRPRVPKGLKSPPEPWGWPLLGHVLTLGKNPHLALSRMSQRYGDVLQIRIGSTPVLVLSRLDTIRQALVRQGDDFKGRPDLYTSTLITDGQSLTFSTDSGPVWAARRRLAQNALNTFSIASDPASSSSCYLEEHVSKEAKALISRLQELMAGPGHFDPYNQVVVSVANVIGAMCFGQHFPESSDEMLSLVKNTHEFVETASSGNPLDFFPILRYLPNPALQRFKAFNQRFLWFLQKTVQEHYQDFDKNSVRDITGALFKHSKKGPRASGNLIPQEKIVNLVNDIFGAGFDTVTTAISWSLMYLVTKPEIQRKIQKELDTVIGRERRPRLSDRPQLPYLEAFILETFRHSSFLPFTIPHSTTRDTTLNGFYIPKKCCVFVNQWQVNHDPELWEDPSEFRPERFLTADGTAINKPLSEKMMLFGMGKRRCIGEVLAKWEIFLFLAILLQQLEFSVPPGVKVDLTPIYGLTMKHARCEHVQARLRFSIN

Here are results for 25 compounds from PubChem BioAssay (Tox21).

Where “and” joins values, the source holds several entries; their conditions need not be identical. Equal entries are not always repeated. Results filed as inconclusive are left out. Calls of active or inactive are those of the source. Unless noted, calls come from the whole dose curve; as a rule, active = well fitted curve in the direction sought with a large enough effect in the repeat runs; inconclusive = weak or mixed curves; inactive = no such curve, though single readings can be large; an effect the other way counts as inactive or inconclusive.
Potency is the fitted concentration of half-maximal effect.

Chain of Cytochrome P450 3A4 (Homo sapiens) (P08684 whole entry, looked up): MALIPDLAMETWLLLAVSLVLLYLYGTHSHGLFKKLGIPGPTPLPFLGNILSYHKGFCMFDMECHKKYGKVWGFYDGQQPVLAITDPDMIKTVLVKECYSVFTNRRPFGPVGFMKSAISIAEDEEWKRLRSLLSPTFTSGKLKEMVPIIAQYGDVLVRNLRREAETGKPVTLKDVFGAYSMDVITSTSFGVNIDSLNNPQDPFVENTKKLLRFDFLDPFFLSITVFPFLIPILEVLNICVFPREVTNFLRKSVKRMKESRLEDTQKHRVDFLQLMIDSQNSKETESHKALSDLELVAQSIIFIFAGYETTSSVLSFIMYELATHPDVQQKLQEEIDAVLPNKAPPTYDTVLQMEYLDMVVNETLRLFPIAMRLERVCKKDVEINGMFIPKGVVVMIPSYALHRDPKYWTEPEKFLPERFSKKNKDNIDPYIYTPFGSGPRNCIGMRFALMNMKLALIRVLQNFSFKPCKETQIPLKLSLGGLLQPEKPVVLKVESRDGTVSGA
Chain of Acetylcholinesterase (Homo sapiens) (P22303 whole entry, looked up): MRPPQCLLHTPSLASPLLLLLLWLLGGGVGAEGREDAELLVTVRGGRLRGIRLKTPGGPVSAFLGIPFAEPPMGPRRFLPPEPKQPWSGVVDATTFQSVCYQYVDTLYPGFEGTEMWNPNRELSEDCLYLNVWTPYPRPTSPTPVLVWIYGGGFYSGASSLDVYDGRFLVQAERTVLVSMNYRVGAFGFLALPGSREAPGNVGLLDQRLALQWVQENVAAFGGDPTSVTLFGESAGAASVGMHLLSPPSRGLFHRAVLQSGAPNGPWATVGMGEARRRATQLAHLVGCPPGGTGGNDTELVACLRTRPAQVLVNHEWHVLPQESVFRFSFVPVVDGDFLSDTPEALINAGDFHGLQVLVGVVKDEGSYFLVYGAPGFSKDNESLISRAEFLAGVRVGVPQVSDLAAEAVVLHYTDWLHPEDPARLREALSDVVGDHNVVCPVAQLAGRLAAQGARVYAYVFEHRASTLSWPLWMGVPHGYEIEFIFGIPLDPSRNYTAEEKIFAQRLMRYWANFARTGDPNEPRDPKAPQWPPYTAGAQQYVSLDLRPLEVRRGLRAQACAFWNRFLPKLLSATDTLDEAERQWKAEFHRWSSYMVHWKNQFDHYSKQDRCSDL
Chain of Cytochrome P450 2D6 (Homo sapiens) (P10635 whole entry, looked up): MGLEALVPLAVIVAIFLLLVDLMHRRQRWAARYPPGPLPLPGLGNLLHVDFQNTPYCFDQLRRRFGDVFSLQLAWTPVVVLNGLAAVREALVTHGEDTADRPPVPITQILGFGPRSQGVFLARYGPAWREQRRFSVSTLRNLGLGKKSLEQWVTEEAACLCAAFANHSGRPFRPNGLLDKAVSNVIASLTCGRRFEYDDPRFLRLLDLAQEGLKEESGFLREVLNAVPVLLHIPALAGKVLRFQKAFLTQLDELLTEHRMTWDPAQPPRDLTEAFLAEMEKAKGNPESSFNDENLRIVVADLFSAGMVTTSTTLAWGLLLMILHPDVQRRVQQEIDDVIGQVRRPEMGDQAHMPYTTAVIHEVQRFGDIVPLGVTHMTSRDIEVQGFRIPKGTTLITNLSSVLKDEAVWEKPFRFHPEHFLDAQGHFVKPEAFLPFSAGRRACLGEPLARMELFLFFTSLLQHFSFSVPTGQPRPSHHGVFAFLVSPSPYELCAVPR

With `CC(C)(Cl)[N+](=O)[O-]`, the Potency result in assay [1], in assay [2], in [3], in assay [4], in assay [5] and in assay [7] was “inactive” each time. For the same compound, the Potency entry in assay [8] was “inactive”. In assay [6], the Potency is 89.8 µM (active).
Regarding `O=C(O)C1(c2ccc3c(c2)OC[C@H](Cc2ccc(-c4ccccc4)cc2)[C@H]3O)CCCC1`, the Potency result in [1], in assay [2], in assay [3], in assay [4], in assay [5] and in assay [10] was “inactive” in each case. The Potency result in assay [7] and in assay [8] was “inactive” each time. The Potency in [9] is 71 µM (active).
Take `Nc1ccc([N+](=O)[O-])cc1[N+](=O)[O-]`: the Potency result in assay [1], in [2], in assay [3], in assay [4], in [6] and in [9] was “inactive” in each case. The Potency result in [7] and in assay [8] was “inactive” in each case. Further, the Potency in assay [10] is 6.92 µM (active).
With `CCOP(=O)(OCC)SCCSCC`, the Potency was 3.4 µM (active) and 7.96 µM (active) in assay [1]; 7.61 µM (active) and 20 µM (active) in [2]; 3.03 µM (active) and 10 µM (active) in [3]; 17 µM (active) and 35.6 µM (active) in assay [4]; 21.4 µM (active) and 35.6 µM (active) in assay [6]; 34 µM (active) in [10]. For the same compound, the Potency entry in assay [9], in assay [7] and in assay [8] was “inactive” in each case.
Consider `C=CC[C@]1(O)CC[C@H]2[C@@H]3CCC4=CC(=O)CCC4=C3C=C[C@@]21C`, for which the Potency entry in assay [1], in assay [2], in [4], in assay [10] and in assay [7] was “inactive” in each case. Also, the Potency was 6.92 µM (active) in assay [3], 9.77 µM (active) in assay [6] and 11 µM (active) in assay [9].
With `N#CCC#N`, the Potency result in assay [1], in assay [2], in assay [3], in assay [4], in assay [6] and in [10] was “inactive” each time. Further, in assay [7], the Potency result was “inactive”. Besides, the Potency in [9] was 63.3 µM (active).
Consider `Cc1cc(=O)[nH]o1`, for which the Potency entry in [1], in [2], in [3], in [4], in [5] and in assay [10] was “inactive” each time. Further, the Potency entry in [7] and in assay [8] was “inactive” throughout. Further, the Potency in [9] was 110 µM (active).
On to `CC(C)(C)C(O)C(Oc1ccc(Cl)cc1)n1cncn1` (configuration not stated), for which the Potency entry in assay [1], in assay [2], in assay [3], in [4] and in [7] was “inactive” each time. The Potency in assay [6] was 0.796 µM (active); in assay [9], 33.6 µM (active).
As to `ClP(Cl)(Cl)(Cl)Cl`, the Potency result in assay [1], in assay [2], in assay [3], in assay [4], in [5] and in [9] was “inactive” throughout. In addition, the Potency result in [10] and in [7] was “inactive” in each case.
Consider `CCCCN(N=O)C(=N)N[N+](=O)[O-]`, for which the Potency result in assay [1], in assay [2], in assay [3], in [4], in assay [6] and in [9] was “inactive” throughout. Also, in assay [7], the Potency entry was “inactive”. The Potency in assay [10] was 40.8 µM (active).
Consider `C=CC(C)=O`, for which the Potency result in assay [1], in assay [2], in [3], in assay [4], in [5] and in [9] was “inactive” in each case. In addition, the Potency result in [7] and in assay [8] was “inactive” throughout.
With `Clc1cccc(SC2CCNCC2)n1`, the Potency result in assay [1], in [2], in assay [3], in assay [4] and in assay [7] was “inactive” throughout.
Consider `CC1(C)CCC(Cc2ccc(Cl)cc2)C1(O)Cn1cncn1` (configuration not stated), for which the Potency result in [1], in assay [3] and in [4] was “inactive” each time. The Potency in assay [5] is 35.6 µM (active); in assay [6], 0.126 µM (active); in [9], 0.178 µM (active); in [10] it was 39.9 µM (active); in assay [8] it was 0.0317 µM (active).
Consider `CS/C(C)=N/OC(=O)N(C)SN(C)C(=O)O/N=C(\C)SC`, for which the Potency in assay [1] was 1.42 µM (active); in assay [2], 5.03 µM (active); in [3], 0.71 µM (active); in assay [4] it was 31.7 µM (active); in assay [6], 71 µM (active); in [9], 79.6 µM (active). Moreover, the Potency result in assay [8] was “inactive”.
Consider `COP(=S)(OC)Oc1cc(Cl)c(I)cc1Cl`, for which the Potency entry in [1], in assay [2], in assay [4] and in assay [5] was “inactive” throughout. Besides, the Potency is 2.24 µM (active) in assay [6], 3.99 µM (active) in assay [9], 12.6 µM (active) in assay [10] and 20 µM (active) in [8].
Take `CCOP(=S)(Oc1ccc([N+](=O)[O-])cc1)c1ccccc1` (configuration not stated): the Potency entry in [1], in assay [2] and in assay [3] was “inactive” throughout. The Potency was 0.159 µM (active) in assay [6]; 0.564 µM (active) in assay [9]; 5.64 µM (active) in assay [10]; 0.616 µM (active) in [7]; 1.59 µM (active) in assay [8].
`CO/N=C(/C(=O)OC)c1ccccc1COc1ccccc1C`: the Potency result in assay [1], in assay [3], in assay [4], in [5], in assay [7] and in [8] was “inactive” each time. Moreover, the Potency in assay [6] was 0.633 µM (active); in assay [9], 28.3 µM (active); in assay [10], 20 µM (active).
`CC(Cl)C(C)Cl` (configuration not stated): the Potency entry in assay [1], in [3], in assay [4], in [5], in assay [6] and in assay [9] was “inactive” in each case. The Potency entry in assay [10], in assay [7] and in [8] was “inactive” in each case.
For the compound `O=[N+]([O-])c1cc(C(F)(F)F)cc([N+](=O)[O-])c1Cl`, the Potency result in assay [1], in [3], in assay [4], in assay [7] and in assay [8] was “inactive” in each case. The results for the Potency in assay [5], in [6] and in assay [9] were 17.9 µM (active), 40.1 µM (active) and 17.9 µM (active), respectively.
For `CCC(COC(=O)c1cc(OC)c(OC)c(OC)c1)(c1ccccc1)N(C)C` (configuration not stated), the Potency entry in assay [1], in assay [2], in assay [4] and in assay [10] was “inactive” throughout. Further, the figures for the Potency in assay [5], in assay [6] and in assay [9] were 0.55 µM (active), 24.5 µM (active) and 15.5 µM (active), respectively.
For the compound `C=CC(=O)OC(C)(C)C`, the Potency entry in [1], in assay [3], in assay [4], in [5], in [7] and in assay [8] was “inactive” throughout. Further, the figures for the Potency in assay [6] and in [10] were 30.6 µM (active) and 2.43 µM (active), respectively.
As to `Cc1ccccc1CCl`, the Potency result in assay [1], in [3], in assay [4], in [5], in assay [6] and in assay [9] was “inactive” throughout. Besides, the Potency entry in assay [10], in [7] and in assay [8] was “inactive” in each case.
In the case of `CCC(C)(NC(=O)c1cc(Cl)c(C)c(Cl)c1)C(=O)CCl` (configuration not stated), the Potency entry in [1], in [2] and in assay [4] was “inactive” throughout. In addition, the Potency was 35.8 µM (active) in assay [5]; 25.3 µM (active) in [6]; 35.8 µM (active) in assay [9]; 2.26 µM (active) in [10]; 43.9 µM (active) in [7]; 6.37 µM (active) in [8].
Consider `Nc1nc(=S)[nH][nH]1`, for which the Potency result in assay [1], in assay [2], in assay [4], in assay [7] and in assay [8] was “inactive” throughout. In addition, the Potency in assay [5] was 44.8 µM (active); in assay [6] it was 25.2 µM (active); in [9], 31.7 µM (active).
For the compound `C=C(C#N)CCC#N`, the Potency entry in assay [1], in assay [3], in assay [4], in [5], in assay [6] and in assay [9] was “inactive” each time. Besides, the Potency result in assay [7] and in assay [8] was “inactive” throughout.
